About 83,000 compounds went through this panel and 20% of them were active in at least one assay; those are over-represented in the sample as a whole.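 Plates (96-well) were seeded with cells, treated with compound at one concentration, and incubated for 48 hours before percent growth was determined.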 A number with no mark means an inactive call. Calls of active or inactive are those of the source. The calls were made as follows: active = growth percent below 10; inactive = the rest.
Each molecule was assayed on RXF 393 renal (assay: NCI-60 one-dose screen, 48 h (100 = growth as untreated, 0 = no growth, -100 = all killed)). Conditions: 10 µM unless noted.

`COc1ccc(N=C2CSc3nnc(-c4cc(F)c(Cl)cc4Cl)n3N2)cc1` was tested, and the growth was -52.7% (active).
`COc1ccc(CNc2c3ccccc3nc3ccc(OC)cc23)cc1` was tested, and the growth was -2.57% (active).
`O=C(Nc1cccc(-n2ccc3c(NC(=O)c4ccccc4)nccc32)c1)c1ccc(N2CCOCC2)c(C(F)(F)F)c1` was tested, and the growth was -59.8% (active).
In the case of `CNC(=O)c1c(NC(=O)c2ccc(C(C)C)cc2)sc2c1CCC(=O)C2`, the growth is reported as -32.9% (active).
In the case of `CC(CN1CCN(CC(C)Nc2ccnc3cc(Cl)ccc23)CC1)Nc1ccnc2cc(Cl)ccc12` (centres undefined), the growth is reported as -69.4% (active).
`CC(C)(C)[Si](C)(C)OC1[C@@H](CNC(N)=O)O[C@@H](n2cnc3c(NC(=O)Nc4ccccc4)ncnc32)[C@H]1O[Si](C)(C)C(C)(C)C` (some centres undefined) was tested, and the growth was 6.77% (active).
With `NC(CCC(=O)NC(CS)C(=O)NCC(=O)O)C(=O)O` (centres undefined) the growth was -24.6% (active).
With `O=C1/C(=C/c2ccccc2)SC(=Nc2ccccc2)N1Nc1ccccc1` the growth was -58% (active).

First: Nc1c(C(=O)Nc2cccc(Cl)c2)sc2nc3c(cc12)C(=O)CCC3
Second: Cc1ccc(NC(=O)c2sc3nc4c(cc3c2N)C(=O)CCC4)cc1Cl
The growth of the first is lower: 25.9% for the first, 117% for the second.

Going from `CCOC(=O)c1cc(C(=O)OCC)c(C)nc1C` to `CCOC(=O)C1OC2(CCCC2)OC1C(=O)OCC` (centres undefined), the growth falls from 117% to 104%.

Going from `NC(=O)N/N=C\c1ccc([N+](=O)[O-])o1` to `CS(=O)(=O)c1ccc(C(=O)N/N=C/c2ccccc2Cl)cc1`, the growth falls from 123% to 117%.

Going from `COc1ccc(-n2c(COc3ccc(F)cc3)n[nH]c2=S)cc1` to `CCCCc1nc(Cl)c(C2CC(c3ccc(S(N)(=O)=O)cc3)=NN2c2ccc(C#N)cc2)[nH]1` (centres undefined), the growth rises from 80.3% to 81.1%.

First: COc1ccccc1-[n+]1cc(-c2ccc(-c3ccccc3)cc2)n2c1CCCCC2
Second: Oc1c(C(Nc2cccc3ccccc23)c2ccccc2)ccc2cccnc12 (centres undefined)
The growth of the first is lower: 15.2% for the first, 69.4% for the second.

Going from `Nc1cc(C(=O)O)cc(C(=O)O)c1` to `O=C(CC(=O)c1cccc(Cl)c1)c1cccc(Cl)c1`, the growth falls from 128% to 61.9%.

Compared with `CN(C)c1nc(-c2cccs2)n2nc(-c3ccco3)cc2n1`, `C[C@@H]1N=C(c2ccc3ccccc3c2)Nc2nc3ccccn3c2C1=O` is lower in growth: 83.7% for the first, 49.9% for the second.

First: Cc1c2c(cc3c1[nH]c1ccccc13)C=NCC2
Second: Cc1ccc(Nc2cccc3ccccc23)cc1
The growth of the first is lower: 84.9% for the first, 91.2% for the second.

Going from `CC(C)c1ccc2c(c1)CCC1C2CCCC1(C)NCc1ccccc1` (centres undefined) to `CCN(CC)CCCC(C)Nc1c(-c2ccccc2)cnc2cc(Cl)ccc12` (centres undefined), the growth rises from 51.7% to 63.4%.

Compared with `CC1(C)OC2OC3C(CN)OC(c4ccccc4)OC3C2O1` (centres undefined), `O=C1Nc2ccc(Br)cc2/C1=N/c1nc(-c2ccccc2)cs1` is lower in growth: 122% for the first, 91.7% for the second.

Going from `O/N=C1\c2ccccc2-c2ccc(Br)cc21` to `CS(=O)(=O)c1ccc(C(=O)N/N=C/c2ccccc2O)cc1`, the growth falls from 116% to 53%.

First: OC(COCc1ccccc1)COCc1ccccc1
Second: CCn1c(Cc2ccccc2Nc2c(Cl)cccc2Cl)nnc1SCC(=O)Nc1ccccc1C(F)(F)F
The growth of the first is higher: 119% for the first, 94.6% for the second.

Compared with `O=C1CCCN1C1CCN2CCCc3cccc1c32` (centres undefined), `O=C(NCCN1CCCC1)n1cc(-c2ccncc2)c(-c2cc(O)cc(Cl)c2)n1` is lower in growth: 128% for the first, 75.5% for the second.

Going from `C/C(=N\NC(=O)CSc1nc2ccccc2c(=O)n1CCc1ccc(S(N)(=O)=O)cc1)c1ccc(Br)cc1` to `CC(C)CCSc1nc(Nc2ccccc2)c(C#N)c(-c2ccc(F)cc2)n1`, the growth falls from 99.1% to 82%.

First: CNCCCn1c2c(c3ccc(Cl)cc3c1=O)C(=O)c1cc(OC)cnc1-2
Second: CC(=O)Oc1ccccc1C(=O)Nc1ncc([N+](=O)[O-])s1
The growth of the first is higher: 61.2% for the first, 54.5% for the second.

Work on `COc1ccc(CC2c3cc(OC)c(OC)cc3CC[N+]2(C)CCC(=O)OCCCCCOC(=O)CC[N+]2(C)CCc3cc(OC)c(OC)cc3C2Cc2ccc(OC)c(OC)c2)cc1OC` (centres undefined) yielded a growth of 91.5%.

— PubChem BioAssay (NCI)
